Bioassay records: PubChem BioAssay, National Center for Advancing Translational Sciences (NCATS)
HT1080 IDH1KD tx – kills HT-1080 cells with IDH1 knockdown | Potency, µM (top dose mostly 46.1 µM), without a hit: at the highest dose activity, negative = toxicity, actives largely listed as cytotoxic | 2% of 360,000 active | AID 686971 | HT-1080 IDH1 knockdown viability, ATP luminescence, 48 h;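 note: potency is the fitted concentration of half-maximal effect; 0% = DMSO wells and -100% = cell-free medium wells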
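Luminescent ATP read-out (CellTiter-Glo, 10 min at room temperature) after 48 h compound exposure at 37 °C gave viability of IDH1-knockdown HT-1080 cells. Activity was normalised to DMSO and cell-free wells, then fitted as concentration-response curves.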
IL1B secr inh – inhibitors of inflammasome signaling (IL-1 beta secretion); 4.7% of 360,000 active; activity change, % at 57.5 µM; AID 743279; THP-1 LPS/ATP IL-1B secretion, AlphaLISA, 16 h; hits give low values; in the data active = activity change below about -50%; inconclusive = mostly about -30% to -49%
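THP-1 cells pretreated 1 hr with compounds (up to 57.5 uM final), then stimulated with LPS (250 ng/mL final) plus ATP (1.25 mM final); secreted IL-1B measured by AlphaLISA after 16 hr, decreased signal indicating inhibition.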
DT40 TDP1 no CPT – qHTS for Inhibitors of human tyrosyl-DNA phosphodiesterase 1 (TDP1): qHTS in cells in absence of CPT. AID 686978, 2013. Potency, µM (doses to about 46.2 µM), for inactives: top-dose activity change, negative = growth inhibition, usual class: inhibitors. 15% of 420,000 active. DT40 Tdp1-/- hTDP1 cells, no CPT, ATP luminescence, 48 h; note: potency is the fitted concentration of half-maximal effect; nearly all actives have a fitted effect of over 55% in size
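Camptothecin absent (DMSO only). Human TDP1-complemented DT40 knockout cells, 400 cells/well, 37 °C for minimum 48 hr; ATP measured via CellTiter-Glo, 30 min dark incubation, luminescence.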
TDP1 cell CPT – DT40-hTDP1 cell growth loss with CPT. chicken DT40 Tdp1-/-;hTDP1 cells + 20 nM CPT, ATP luminescence, 48 h. Potency, µM (top dose mostly 46.2 µM), for the others: at the top dose activity change, negative = growth inhibition, actives largely listed as inhibitors. 12% of 420,000 active; note: potency is the fitted concentration of half-maximal effect; nearly all actives have a fitted effect of over 55% in size
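Chicken DT40 Tdp1-/- cells stably complemented with human TDP1 were seeded at 400 cells/well in medium containing 20 nM camptothecin, exposed to pin-transferred compounds, and grown at 37 °C for at least 48 hr. Viability was read as ATP luminescence.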
HT1080NT lethal – kills 2HG-producing HT-1080-NT fibrosarcoma cells | HT-1080-NT fibrosarcoma viability, CellTiter-Glo ATP luminescence, 48 h | Potency, µM (top dose mostly 46.1 µM), inactives show top-dose activity, negative = less viability, hits mostly cytotoxic | 1.6% of 360,000 active | AID 686970;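 note: NT is the 2HG producing partner of a matched IDH1 knockdown line; potency is the fitted concentration of half-maximal effect; 0% = DMSO-treated cells and -100% = media-only wells without cells; nearly all actives have a fitted effect of over 55% in size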
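HT-1080-NT; 750 cells/well; 5% FBS RPMI; 48 h compound, 37 degrees C; CellTiter-Glo luminescence; curve fitting and curve-class assignment.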
* marks the source's active call; other numbers are inactive results; ? = inconclusive; · = no result shown; [ ] = dose if it differs, or a comment. Only some compounds are listed: those with a hit (about 19% of all), similar ones and a draw of the others. Unless noted, calls come from the whole dose curve; as a rule, active = well fitted curve in the direction sought with a large enough effect; inconclusive = small, poorly fitted or top-dose-only effect, or another doubt; inactive = no such curve, though single readings can be large; an effect the other way counts as inactive or inconclusive. Unless noted, % is set by controls: 0 for no effect and ±100 for the full control effect.

SMILES	HT1080 IDH1KD tx	IL1B secr inh	DT40 TDP1 no CPT	TDP1 cell CPT	HT1080NT lethal
CCCCOc1ccc(C(=O)NCCc2csc(-c3ccc(OC)cc3)n2)cc1	·	·	4.1µM*	4.6µM*	·
CC1Cc2cc(S(=O)(=O)N(Cc3ccccc3)C(C)C)ccc2N1C(=O)C1CCC1 (configuration not stated)	·	·	21µM*	?	·
COc1ccc(-c2nc(CSCC(=O)N3CCC4(CC3)OCCO4)c(C)o2)cc1OC	-12%	19	-23%	-28%	-4%
Cc1ccc(OCC(=O)N2CCCC(N3CCN(c4ccc(F)cc4)CC3)C2)cc1 (configuration not stated)	-9%	-23	?	?	0%
O=C1C(=Cc2cn(-c3ccccc3)nc2-c2ccc(OCc3ccc(Cl)cc3)cc2)SC(=S)N1CCS(=O)(=O)O	-23%	?	?	?	?
c1cncc(CNc2cc(-c3ccc4c(c3)OCO4)ncn2)c1	·	·	?	7%	·
Clc1ccccc1C1NCc2ccccc2-n2cccc21 (configuration not stated)	-11%	6	?	?	-11%
CCc1ccccc1NC(=O)c1cccn(Cc2ccccc2F)c1=O	·	·	-1%	-10%	·
C[N+]1(C)[C@@H]2CC[C@H]1CC(OC(=O)c1c[nH]c3ccccc13)C2 (some centres not stated)	·	·	-4%	7%	·
CN1C(=S)CN=C(c2ccccc2)c2cc(Cl)ccc21	·	·	15µM*	?	·
CCOC(=O)c1cccc(NC(=O)c2c(O)[nH]c(=O)[nH]c2=O)c1	-1%	-4	-7%	0%	-7%
COc1ccc(-c2nn(CCC#N)cc2C(=O)NCc2ccccc2)cc1[N+](=O)[O-]	-1%	-12	15%	1%	-1%
CCSc1nc2n(n1)C(c1ccc(Cl)cc1Cl)C(C(=O)Nc1ccccc1C)=C(C)N2 (configuration not stated)	·	·	13µM*	18µM*	·
CCC(=NCCc1ccccc1)c1c(O)n(C)c(=O)n(C)c1=O	?	-19	8.2µM*	?	?
Cc1c(N=Cc2c(O)n(Cc3ccccc3)c(=O)[nH]c2=O)c(=O)n(-c2ccccc2)n1C	-6%	-72*	-11%	2%	0%
Cc1ccc(C)c(NC(=O)Cn2nc(C)c3nn(-c4ccc(Cl)cc4)c(C)c3c2=O)c1	·	·	18µM*	23µM*	·
Cc1cccc(Cn2c(=O)n(Cc3ccc(C(=O)NC4CCN(Cc5ccccc5)CC4)cc3)c(=O)c3ccccc32)c1	·	·	3.3µM*	4.1µM*	·
C1CCC2CCCCC2C1 (configuration not stated)	-1%	-5	-19%	4%	20%
COc1cccc(CNCC(O)(c2ccc(Cl)cc2)c2ccc(Cl)cc2)c1	?	-57*	23µM*	23µM*	?
O=C(OCC1OC(n2cnc3c(N(C(=O)c4ccccc4)C(=O)c4ccccc4)ncnc32)C(O)C1F)c1ccccc1 (configuration not stated)	?	38	?	?	?
COC(=O)C1=C(c2ccc(OC)c(OC)c2)C[C@@H]2CC[C@H]1N2C(=O)NCCOc1ccc(OC)cc1	2%	5	-23%	-2%	5%
COc1ccc(-c2ccc3c(c2)CN(c2cccc(Cl)c2)Cc2cnnn2-3)cc1	-16%	-3	?	?	10%
CC1=C(C)[N+](=O)C2CCCCC2N1[O-] (configuration not stated)	4%	-9	5%	?	4%
C[C@H]1O[C@@H](O[C@H]2CC[C@@]3(C)[C@H](CC[C@@H]4[C@@H]3C[C@@H](O)[C@]3(C)[C@@H](C5=CC(=O)OC5)CC[C@]43O)C2)C[C@H](O)[C@@H]1O[C@H]1C[C@H](O)[C@H](O[C@H]2C[C@H](O)[C@H](O[C@@H]3O[C@H](CO)[C@@H](O)[C@H](O)[C@H]3O)[C@@H](C)O2)[C@@H](C)O1	·	·	0.94µM*	1.3µM*	·
Nc1c(C(=O)Nc2cccc(F)c2)sc2nc(-c3cccs3)ccc12	·	·	-29%	?	·
SMILES	HT1080 IDH1KD tx	IL1B secr inh	DT40 TDP1 no CPT	TDP1 cell CPT	HT1080NT lethal
COC(=O)C1=C(c2ccc(OCc3ccccc3)cc2)C[C@@H]2CC[C@H]1N2C(=O)NCc1ccccc1OC	-25%	-4	8.2µM*	16µM*	-14%
COC(=O)C1=C(c2ccc(-c3ccccc3)c(F)c2)C[C@@H]2CC[C@H]1N2C(=O)NCCOc1ccccc1Cl	-17%	?	?	?	-25%
Cc1cc(N2CCCCC2)nc2ccc(NC(=O)CCC(=O)N3CCN(c4cccc(Cl)c4)CC3)cc12	·	·	3.7µM*	6.5µM*	·
CCCCn1c(=O)c(C(=O)Nc2ccccn2)c(O)c2ccccc21	5%	37	4.1µM*	3.3µM*	0%
NS(=O)(=O)c1ccc(CCNc2ccn3nc(-c4cccc(C(F)(F)F)c4)cc3n2)cc1	-27%	-20	?	?	?
COc1ccc(CNC(=O)CSCc2cnn(-c3ccccc3)c2-n2cccc2)cc1OC	·	·	13µM*	15µM*	·
c1ccc(C(O[C@H]2CCCN(CCc3ccc4c(c3)OCO4)C2)c2ccccc2)cc1	·	·	24µM*	?	·
CCOc1ccc(N2C(=O)NC(=O)/C(=C\c3ccccc3[N+](=O)[O-])C2=O)cc1	0%	-1	?	?	-1%
COC(=O)C1=C(c2cccc(OCc3ccccc3)c2)C[C@@H]2CC[C@H]1N2C(=O)NCCCc1ccccc1	-9%	0	?	?	-9%
COC(=O)C1=C(c2ccc(OCc3ccccc3)cc2)C[C@@H]2CC[C@H]1N2C(=O)NCc1ccc(OC)c(OC)c1	-9%	12	23µM*	18µM*	-29%
O=c1[nH]c(=O)n(Cc2ccc(F)cc2)c(O)c1/C=N/Nc1ccccc1	2.3µM*	10	-14%	18%	2.3µM*
CCN(CC)C(=O)c1ccc(NC(=O)Cn2nc(C)c3ccccc3c2=O)cc1	-2%	1	-8%	-24%	0%
COC(=O)C(O)(c1ccc(NC(=O)c2ccccc2)cc1)C(F)(F)F (configuration not stated)	1%	0	-18%	4%	5%
Cc1ccc(CCN2CC(C(=O)N3CCC4(CC3)OCCO4)CC2=O)cc1 (configuration not stated)	16%	2	-5%	-2%	13%
CO[C@H]1CC=C2CCN3CCC4=C(CC(=O)OC4)[C@]23C1	3%	-1	5%	10%	-16%
Nc1ccc2nonc2c1[N+](=O)[O-]	6%	8	-22%	-9%	0%
COc1ccccc1CN1CCN(C(=O)COc2ccc3ccccc3c2)CC1	-12%	-5	-15%	?	-12%
N[C@H](CCP(=O)(O)O)C(=O)O	·	·	6%	2%	·
COc1cccc(-n2c(/C=C/c3ccccc3O)nc3ccccc3c2=O)c1	·	·	26µM*	?	·
Clc1cccc(N2Cc3cc(-c4ccccc4)ccc3-n3nncc3C2)c1	10µM*	-110*	3.7µM*	2.6µM*	10µM*
COc1ccccc1-c1nn2c(=O)cc(CN3CCN(C(=O)COc4ccccc4Cl)CC3)nc2s1	·	·	21µM*	?	·
